Residue numbers refer to the chain shown, from its start.
Tests used:
Assay in all cases: PBM; 200 nM protein, PBS
Settings in all cases: dsDNA, one strand shown
VENTX [1] = molecular target: T1, VENTX (Homo sapiens, UniProt O95231 78-163, R121Q)
T1 sequence: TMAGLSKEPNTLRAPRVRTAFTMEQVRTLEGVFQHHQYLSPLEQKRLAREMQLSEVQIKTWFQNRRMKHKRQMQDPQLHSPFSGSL

VENTX [2] = molecular target: T2, VENTX (Homo sapiens, UniProt O95231 78-163, Y115F)
T2 sequence: T1 sequence with Y38F, Q44R

PAX4 [3] = molecular target: T3, PAX4 (Homo sapiens, UniProt O43316 9-242, F177V)
T3 sequence: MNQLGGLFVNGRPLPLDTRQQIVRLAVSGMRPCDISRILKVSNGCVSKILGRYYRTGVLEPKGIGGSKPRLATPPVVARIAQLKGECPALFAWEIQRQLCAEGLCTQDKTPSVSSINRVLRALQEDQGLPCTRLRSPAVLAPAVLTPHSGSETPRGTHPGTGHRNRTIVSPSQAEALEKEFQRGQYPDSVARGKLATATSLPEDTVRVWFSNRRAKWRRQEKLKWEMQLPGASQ

MSX2 = MSX2 (Homo sapiens, UniProt P35548 130-214)
ALX3 [4] = molecular target: ALX3 (Homo sapiens, UniProt O95076 139-225, N203S)
HOXA7 [5] = molecular target: HOXA7 (Homo sapiens, UniProt P31268 116-202)
PAX4 [6] = molecular target: T4, PAX4 (Homo sapiens, UniProt O43316 9-242, R200K)
T4 sequence: T3 sequence with V169F, R192K

PAX4 [7] = molecular target: T5, PAX4 (Homo sapiens, UniProt O43316 9-242)
T5 sequence: T3 sequence with V169F

PAX4 [8] = molecular target: T6, PAX4 (Homo sapiens, UniProt O43316 9-242, R200Q)
T6 sequence: T3 sequence with V169F, R192Q

PAX4 [9] = molecular target: T7, PAX4 (Homo sapiens, UniProt O43316 9-242, F177Y)
T7 sequence: T3 sequence with V169Y

PAX4 [10] = molecular target: T8, PAX4 (Homo sapiens, UniProt O43316 9-242, R227W)
T8 sequence: T3 sequence with V169F, R219W

HOXA7 [11] = molecular target: HOXA7 (Homo sapiens, UniProt P31268 116-202, W177C)
HOXA2 [12] = molecular target: HOXA2 (Homo sapiens, UniProt O43364 129-215, R185T)
HOXA2 [13] = molecular target: HOXA2 (Homo sapiens, UniProt O43364 129-215, R185K)
HOXA2 [14] = molecular target: HOXA2 (Homo sapiens, UniProt O43364 129-215, Y150S)
HOXA2 [15] = molecular target: HOXA2 (Homo sapiens, UniProt O43364 129-215)
HOXA4 = HOXA4 (Homo sapiens, UniProt Q00056 201-287, W262F)
ALX3 [16] = molecular target: ALX3 (Homo sapiens, UniProt O95076 139-225, L168V)
ALX3 [17] = molecular target: ALX3 (Homo sapiens, UniProt O95076 139-225, N203Q)
ALX3 [18] = molecular target: ALX3 (Homo sapiens, UniProt O95076 139-225)
ALX3 (Homo sapiens, UniProt O95076 139-225), sequence (O95076 139-225): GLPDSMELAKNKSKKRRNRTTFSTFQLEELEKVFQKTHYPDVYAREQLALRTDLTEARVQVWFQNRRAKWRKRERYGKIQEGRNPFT

HOXA2 (Homo sapiens, UniProt O43364 129-215, Y150S), sequence (O43364 129-215 Y150S): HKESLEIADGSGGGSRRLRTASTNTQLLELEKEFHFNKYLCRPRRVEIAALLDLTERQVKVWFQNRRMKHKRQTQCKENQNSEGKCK
HOXA2 (Homo sapiens, UniProt O43364 129-215), sequence (O43364 129-215): as the sequence (O43364 129-215 Y150S) above, with S22Y counted along it
HOXA7 (Homo sapiens, UniProt P31268 116-202, W177C), sequence (P31268 116-202 W177C): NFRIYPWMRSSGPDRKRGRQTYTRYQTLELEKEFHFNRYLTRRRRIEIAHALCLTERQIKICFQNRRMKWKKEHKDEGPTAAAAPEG
HOXA2 (Homo sapiens, UniProt O43364 129-215, R185K), sequence (O43364 129-215 R185K): as the sequence (O43364 129-215 Y150S) above, with S22Y, R57K counted along it
HOXA7 (Homo sapiens, UniProt P31268 116-202), sequence (P31268 116-202): as the sequence (P31268 116-202 W177C) above, with C62W counted along it
MSX2, sequence (P35548 130-214): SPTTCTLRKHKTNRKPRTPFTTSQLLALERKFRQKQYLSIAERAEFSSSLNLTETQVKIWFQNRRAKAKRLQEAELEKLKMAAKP
HOXA2 (Homo sapiens, UniProt O43364 129-215, R185T), sequence (O43364 129-215 R185T): as the sequence (O43364 129-215 Y150S) above, with S22Y, R57T counted along it
ALX3 (Homo sapiens, UniProt O95076 139-225, L168V), sequence (O95076 139-225 L168V): as the sequence (O95076 139-225) above, with L30V counted along it
ALX3 (Homo sapiens, UniProt O95076 139-225, N203S), sequence (O95076 139-225 N203S): as the sequence (O95076 139-225) above, with N65S counted along it
HOXA4, sequence (Q00056 201-287 W262F): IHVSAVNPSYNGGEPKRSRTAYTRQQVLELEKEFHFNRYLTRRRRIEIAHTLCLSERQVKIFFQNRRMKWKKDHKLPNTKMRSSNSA
ALX3 (Homo sapiens, UniProt O95076 139-225, N203Q), sequence (O95076 139-225 N203Q): as the sequence (O95076 139-225) above, with N65Q counted along it

With GTCCTGCA as the sequence, how does the binding signal (VENTX [1]) read?
Its binding signal is 8.28 upbm affinity estimate (log intensity, higher = more binding, comparable within an allelic series).

And the binding signal (VENTX [2])?
Its binding signal is 8.13 upbm affinity estimate (log intensity, higher = more binding, comparable within an allelic series).

How did the binding signal (PAX4 [3]) turn out when ACAATTAT was run?
Its binding signal is 10.6 upbm affinity estimate (log intensity, higher = more binding, comparable within an allelic series).

What about the binding signal (MSX2) of the same sequence?
Its binding signal is 13.8 upbm affinity estimate (log intensity, higher = more binding, comparable within an allelic series).

And the binding signal (ALX3 [4])?
The binding signal was 8.71 upbm affinity estimate (log intensity, higher = more binding, comparable within an allelic series).

How did the binding signal (HOXA7 [5]) turn out when CGGGCCCG was run?
The binding signal was 8.8 upbm affinity estimate (log intensity, higher = more binding, comparable within an allelic series).

What about the binding signal (PAX4 [6]) of the same sequence?
Its binding signal is 9.58 upbm affinity estimate (log intensity, higher = more binding, comparable within an allelic series).

What about the binding signal (PAX4 [7]) of the same sequence?
Its binding signal is 9.62 upbm affinity estimate (log intensity, higher = more binding, comparable within an allelic series).

What about the binding signal (PAX4 [8]) of the same sequence?
Its binding signal is 9.41 upbm affinity estimate (log intensity, higher = more binding, comparable within an allelic series).

And the binding signal (PAX4 [3])?
The binding signal was 9.21 upbm affinity estimate (log intensity, higher = more binding, comparable within an allelic series).

And the binding signal (PAX4 [9])?
Its binding signal is 9.11 upbm affinity estimate (log intensity, higher = more binding, comparable within an allelic series).

What about the binding signal (PAX4 [10]) of the same sequence?
The binding signal was 9.33 upbm affinity estimate (log intensity, higher = more binding, comparable within an allelic series).

What about the binding signal (HOXA7 [11]) of the same sequence?
Its binding signal is 8.26 upbm affinity estimate (log intensity, higher = more binding, comparable within an allelic series).

What does the source list for GCCAGACC?
binding signal (PAX4 [6]): 9.2 upbm affinity estimate (log intensity, higher = more binding, comparable within an allelic series); binding signal (PAX4 [7]): 9.05 upbm affinity estimate (log intensity, higher = more binding, comparable within an allelic series); binding signal (HOXA2 [12]): 7.3 upbm affinity estimate (log intensity, higher = more binding, comparable within an allelic series); binding signal (PAX4 [8]): 9.35 upbm affinity estimate (log intensity, higher = more binding, comparable within an allelic series); binding signal (HOXA2 [13]): 10.5 upbm affinity estimate (log intensity, higher = more binding, comparable within an allelic series); binding signal (PAX4 [3]): 9.2 upbm affinity estimate (log intensity, higher = more binding, comparable within an allelic series); binding signal (PAX4 [9]): 9.19 upbm affinity estimate (log intensity, higher = more binding, comparable within an allelic series); binding signal (PAX4 [10]): 9.26 upbm affinity estimate (log intensity, higher = more binding, comparable within an allelic series); binding signal (HOXA2 [14]): 10.4 upbm affinity estimate (log intensity, higher = more binding, comparable within an allelic series); binding signal (HOXA2 [15]): 7.38 upbm affinity estimate (log intensity, higher = more binding, comparable within an allelic series)

Which binding signal (HOXA7 [5]) does the source give for CCGTAGGC here?
Its binding signal is 8.48 upbm affinity estimate (log intensity, higher = more binding, comparable within an allelic series).

What about the binding signal (HOXA7 [11]) of the same sequence?
Its binding signal is 8.4 upbm affinity estimate (log intensity, higher = more binding, comparable within an allelic series).

For CTGCATTA, which binding signal (HOXA7 [5]) is on record?
Its binding signal is 9.13 upbm affinity estimate (log intensity, higher = more binding, comparable within an allelic series).

What about the binding signal (HOXA2 [12]) of the same sequence?
Its binding signal is 9.52 upbm affinity estimate (log intensity, higher = more binding, comparable within an allelic series).

What about the binding signal (HOXA2 [13]) of the same sequence?
The binding signal was 11.7 upbm affinity estimate (log intensity, higher = more binding, comparable within an allelic series).

And the binding signal (HOXA2 [14])?
The binding signal was 10.6 upbm affinity estimate (log intensity, higher = more binding, comparable within an allelic series).

And the binding signal (HOXA7 [11])?
The binding signal was 8.56 upbm affinity estimate (log intensity, higher = more binding, comparable within an allelic series).

What about the binding signal (HOXA2 [15]) of the same sequence?
The binding signal was 9.83 upbm affinity estimate (log intensity, higher = more binding, comparable within an allelic series).

AGGGTCCC was tested. Which binding signal (HOXA4) did it give?
The binding signal was 9.78 upbm affinity estimate (log intensity, higher = more binding, comparable within an allelic series).

What does the source list for ATAATTGC?
binding signal (HOXA7 [5]): 11.5 upbm affinity estimate (log intensity, higher = more binding, comparable within an allelic series); binding signal (HOXA2 [12]): 12.4 upbm affinity estimate (log intensity, higher = more binding, comparable within an allelic series); binding signal (HOXA2 [13]): 13.2 upbm affinity estimate (log intensity, higher = more binding, comparable within an allelic series); binding signal (MSX2): 14 upbm affinity estimate (log intensity, higher = more binding, comparable within an allelic series); binding signal (HOXA2 [14]): 10.8 upbm affinity estimate (log intensity, higher = more binding, comparable within an allelic series); binding signal (HOXA7 [11]): 8.84 upbm affinity estimate (log intensity, higher = more binding, comparable within an allelic series); binding signal (HOXA2 [15]): 12.2 upbm affinity estimate (log intensity, higher = more binding, comparable within an allelic series)

Which binding signal (MSX2) does the source give for CCAGCGCA here?
Its binding signal is 9.44 upbm affinity estimate (log intensity, higher = more binding, comparable within an allelic series).

CAGCCAGG was tested. Which binding signal (VENTX [1]) did it give?
Its binding signal is 8.2 upbm affinity estimate (log intensity, higher = more binding, comparable within an allelic series).

What about the binding signal (VENTX [2]) of the same sequence?
Its binding signal is 8.16 upbm affinity estimate (log intensity, higher = more binding, comparable within an allelic series).

Which results are given for AATAATTG?
binding signal (MSX2): 13.7 upbm affinity estimate (log intensity, higher = more binding, comparable within an allelic series); binding signal (ALX3 [16]): 9.75 upbm affinity estimate (log intensity, higher = more binding, comparable within an allelic series)

Which binding signal (VENTX [1]) does the source give for CGACGCGA here?
Its binding signal is 7.97 upbm affinity estimate (log intensity, higher = more binding, comparable within an allelic series).

What about the binding signal (VENTX [2]) of the same sequence?
Its binding signal is 8.13 upbm affinity estimate (log intensity, higher = more binding, comparable within an allelic series).

What does the source list for GCCAGCGA?
binding signal (VENTX [1]): 8.16 upbm affinity estimate (log intensity, higher = more binding, comparable within an allelic series); binding signal (VENTX [2]): 8.18 upbm affinity estimate (log intensity, higher = more binding, comparable within an allelic series)

CCGAGCCG was tested. Which binding signal (HOXA7 [5]) did it give?
Its binding signal is 8.34 upbm affinity estimate (log intensity, higher = more binding, comparable within an allelic series).

And the binding signal (ALX3 [17])?
Its binding signal is 7.62 upbm affinity estimate (log intensity, higher = more binding, comparable within an allelic series).

And the binding signal (ALX3 [18])?
The binding signal was 7.46 upbm affinity estimate (log intensity, higher = more binding, comparable within an allelic series).

What about the binding signal (ALX3 [16]) of the same sequence?
Its binding signal is 7.69 upbm affinity estimate (log intensity, higher = more binding, comparable within an allelic series).

What about the binding signal (HOXA7 [11]) of the same sequence?
Its binding signal is 8.22 upbm affinity estimate (log intensity, higher = more binding, comparable within an allelic series).

What about the binding signal (ALX3 [4]) of the same sequence?
The binding signal was 7.67 upbm affinity estimate (log intensity, higher = more binding, comparable within an allelic series).

Source: publication PMC11006913
